This is a sample that favours compounds with a hit; in the whole collection about 2.9% have one here.
esBAF inh: Bmi1 luciferase reporter increase in mESCs, primary screen, esBAF inhibitor project, mouse ES cells, Bmi1 luciferase knock-in, single point. 24 h; 100% = twice the neutral-well signal. reporter increase, % at 12.5 µM. 2% of 350,000 active; in the data active means activation above about 40%; inconclusive means no clear call, values can overlap the other calls;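 further: a rise in the Bmi1 reporter signal indicates esBAF inhibition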
MITF act: activators of MITF-driven TRPM1 promoter reporter, primary screen, cell-based, SK-MEL-5, luciferase, single point; SK-MEL-5 TRPM1-promoter luciferase, 24 h; % of positive control, neutral wells = 0; activation, % at 12.5 µM; 0.75% of 300,000 active; AID 588334, 2011;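 active means mean activation of at least 80% with every replicate also reaching 80%; inconclusive means mean reaches 80% but some replicate falls short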
PvdQ acylase: P. aeruginosa PvdQ acylase inhibitors, primary screen, biochemical, fluorescence, plate reader and imaging, single point; PvdQ acylase [Pseudomonas aeruginosa LESB58]; purified PvdQ acylase; inhibition, % at 10 µM; 0.063% of 340,000 active; AID 488965, 2010; in the data active means inhibition above about 30%, passing the limit was not always enough; inconclusive means no clear call, values can overlap the other calls
Vif imaging: HIV Vif self-association inhibitors, primary screen, imaging, HEK293T, single point; AID 602346, 2012; 0.35% of 340,000 active; inhibition, % at 7.49 µM; HEK293T cells, Vif self-association by quenched fluorescence, 24 h; in the data active means inhibition above about 50%, passing the limit was not always enough; inconclusive means no clear call, values can overlap the other calls; inactive means below about 31%
Glyco luc inh: increase of ERlucT glycosylation luciferase signal, primary screen, N-linked glycosylation inhibitor project, D54 ERlucT cells, luminescence, set 2. AID 588692, 2011. reporter increase, % at 12.5 µM. 0.23% of 360,000 active. D54 ERlucT glycosylation luciferase reporter, 24 h; percent of 100 nM tunicamycin response;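 active means mean luciferase reporter signal, scaled so untreated is 0 and the glycosylation-blocking control 100, at or above a set limit in every replicate; inconclusive means mean reaches the limit but not every replicate does; inactive means mean below the limit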;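 further: luciferase carries N-glycosylation sites so blocking glycosylation raises the light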
Wnt bcat act: Wnt/beta-catenin pathway activators, primary screen, cell-based, plate reader, single point | Wnt/beta-catenin reporter cell assay, activator | activation, % at 9.35 µM | 1.2% of 300,000 active | AID 743398, 2014; in the data active means activation above about 30%, passing the limit was not always enough; inconclusive means no clear call, values can overlap the other calls
Hits are given with their value; i = inactive; ? = inconclusive; nt = no result shown.

SMILES | esBAF inh | MITF act | PvdQ acylase | Vif imaging | Glyco luc inh | Wnt bcat act
CN1CCN(C(=S)c2ccc(-c3cc(Cl)ccc3Cl)o2)CC1 | nt | i | i | i | i | i
O=C(Nc1ccc2ccccc2n1)c1ccc(Cl)cc1 | i | i | i | i | i | 44.1
Cc1ccccc1-c1cnc2c(c1)C(=O)N([C@@H](C)CO)C[C@@H](C)[C@H](CN(C)C(=O)c1ccc(F)cc1)O2 | i | nt | nt | nt | nt | nt
O=C(C[C@@H]1C=C[C@@H](NC(=O)Cc2ccccn2)[C@H](CO)O1)NCCc1ccccc1 | i | nt | nt | nt | nt | nt
O=C(NC1CCC(O)CC1)c1ccc2c(c1)S(=O)(=O)N=C1CCCCCN12 (stereo unspecified) | 46 | i | i | i | i | i
CNC(=O)C1(c2ccccc2)CCCCC1 | i | nt | nt | i | i | i
CC(NC(=O)CSc1nc2c(c(C(F)(F)F)n1)CCc1ccccc1-2)c1ccccc1 (stereo unspecified) | i | i | i | 63 | i | nt
N#Cc1ccccc1OCc1nnc(-c2ccccc2Br)o1 | 55 | 159 | i | i | i | i
O=C(NCCOc1ccccc1)c1ccccc1Cl | i | i | i | i | i | 35
CO[C@@H]1CN(C)C(=O)c2ccc(NS(C)(=O)=O)cc2OC[C@H](C)N(C)C[C@@H]1C | i | nt | nt | nt | nt | nt
Cc1nn(-c2nc3ccccc3s2)c(N)c1-c1ccc(Cl)cc1 | nt | i | i | i | i | 41
CO[C@@H]1CN(C)C(=O)c2ccc(NC(=O)C3CCOCC3)cc2OC[C@@H](C)N(CC2CC2)C[C@@H]1C | i | nt | nt | nt | nt | nt
Cc1ccsc1C(=O)NCCc1c[nH]c2ccccc12 | 50 | i | i | i | i | i
CC(C)NC(=O)NCC[C@H]1CC[C@H](NC(=O)CN(C)C)[C@@H](CO)O1 | i | nt | nt | nt | nt | nt
COc1ccc(Cc2nnc(Nc3ccccc3)s2)cc1Br | i | i | i | 107 | i | i
Cn1cc(-c2nnc(-c3ccccc3)o2)c2ccccc21 | i | i | i | i | i | 42
CC1CC1C(=O)Nc1nc(-c2ccccn2)cs1 (stereo unspecified) | 51 | i | i | i | i | i
COc1ccc(/C=N/Nc2cc(C)nc3ccc(OC)cc23)c(OC)c1 | i | nt | i | 92.3 | i | i
COc1ccccc1N1CCN(/N=C/c2ccc(Cl)c([N+](=O)[O-])c2)CC1 | 44 | i | i | i | i | i
Cc1cc(C)n(-c2nc3ccccc3s2)n1 | nt | i | i | i | i | 52
Cc1ccc(N2C(=O)c3ccccc3NC2C(C)Cc2ccc3c(c2)OCO3)cc1 (stereo unspecified) | 52 | nt | i | i | i | nt
CC(=O)N1[C@@H]2c3ccc(C4=CCCC4)c(=O)n3C[C@H]1[C@H](CO)[C@H]2C(=O)NC1CCC1 | i | nt | nt | nt | nt | nt
CN(C)c1ccc(NC(=O)/C=C/c2ccccc2Cl)cc1 | nt | 91.6 | i | i | i | 42.2
Cc1ccc(C(=O)Nc2ccc(N3CCN(S(C)(=O)=O)CC3)cc2)cc1 | i | i | i | i | i | i
O=C(Nc1ccc(NC(=O)c2cccs2)cc1)c1ccc(Br)o1 | nt | i | i | i | i | nt
SMILES | esBAF inh | MITF act | PvdQ acylase | Vif imaging | Glyco luc inh | Wnt bcat act
CCN(CC)CCNC(=O)C12CC3CC(CC(C3)C1)C2 | i | i | i | i | i | nt
Cc1ccc(Nc2n[nH]c(=S)s2)cc1C | 51 | nt | nt | i | i | i
C[C@@H]1CCCCO[C@H](CN(C)C(=O)Nc2ccc3c(c2)OCO3)[C@@H](C)CN([C@H](C)CO)C(=O)c2cc(NS(C)(=O)=O)ccc2O1 | i | nt | nt | nt | nt | nt
O=C(Nc1ccc(Cl)cc1)N[C@@H]1CC[C@H](CCn2cc(Cc3ccccc3)nn2)O[C@@H]1CO | i | nt | nt | nt | nt | nt
COc1ncccc1-c1nnn(-c2ccccc2)n1 | i | nt | i | i | i | 53
CCNC(=S)Nc1cccc(S(=O)(=O)Nc2ccccc2OC)c1 | i | i | i | i | i | 32.7
CCC(=O)Nc1ccc2c(c1)C(=O)N(C)C[C@H](OC)[C@H](C)CN(CC1CC1)[C@H](C)CO2 | i | nt | nt | nt | nt | nt
COc1ccccc1CNC(=O)CSC1=NCCS1 | i | i | i | 58 | i | i
Cc1ccc(NC(=O)c2ccc(S(=O)(=O)N3CCOCC3)cc2)cc1 | i | i | i | ? | i | i
N/C(=N\OC(=O)Cc1cccs1)c1cccc([N+](=O)[O-])c1 | i | i | i | nt | i | i
Brc1ccc(C2=Nn3c(nnc3-c3n[nH]c4c3CCC4)SC2)cc1 | nt | i | i | i | 41.9 | nt
COc1cccc(OCc2cc(C(=O)N(C)CCOc3ccc(C)cc3)no2)c1 | 67.4 | i | i | i | i | i
CO[C@H]1CN(C)C(=O)c2cc(NS(=O)(=O)c3cccc(F)c3)ccc2OC[C@H](C)NC[C@H]1C | i | nt | nt | nt | nt | nt
Cc1ccc2oc(-c3cccc(NC(=O)c4ccccn4)c3)nc2c1 | i | nt | i | i | i | 37
CN(C(=O)CSc1ncnc2sccc12)C1CCCCC1 | 75 | i | i | i | i | 47
CCCNC(=O)c1noc2c1CCc1cc(OC)ccc1-2 | i | i | i | i | i | i
O=C(C[C@H]1CC[C@@H](NC(=O)C2CCOCC2)[C@H](CO)O1)Nc1nccs1 | i | nt | nt | nt | nt | nt
O=c1c2sc(-c3ccccc3)cc2nc2n1CCCCC2 | nt | nt | i | i | i | 56
C[C@H](NC(=O)C[C@@H]1CC[C@H](NC(=O)C2CCOCC2)[C@@H](CO)O1)c1ccccc1 | i | nt | nt | nt | nt | nt
COc1ccc(-c2nc3c4ccccc4ccn3c2CC2CCCCC2)cc1OC | i | nt | nt | nt | i | i
C[C@H](CO)N1C[C@H](C)[C@H](CN(C)Cc2ccc(C(=O)O)cc2)Oc2ccc(NC(=O)Cc3ccccc3)cc2CC1=O | i | nt | nt | nt | nt | nt
COc1cccc(NC(=O)c2csc3c2CCCC3)c1 | 69 | 95 | i | i | i | 46
O=C(Nc1nc(-c2ccc3c(c2)OCCO3)cs1)C1CCCC1 | nt | 144.0 | i | i | i | 43.7
Cc1cccc(C(=O)Nc2cccc(C(=O)NC3CCCC3)c2)c1 | i | i | i | i | i | i
Oc1ccc(C=NNC(=S)Nc2ccc(F)cc2)c(O)c1 | ? | i | i | i | i | 37
COc1ccc2oc(=O)cc(C)c2c1 | nt | i | i | i | i | nt
CCCC#Cc1ccc2c(c1)O[C@@H](CN(C)Cc1cccnc1)[C@@H](C)CN([C@@H](C)CO)S2(=O)=O | i | nt | nt | nt | nt | nt
COc1cccc(CNC(=O)C[C@H]2CC[C@@H](NS(=O)(=O)c3ccccc3OC)[C@@H](CO)O2)c1 | i | nt | nt | nt | nt | nt
COCC#Cc1ccc2c(c1)O[C@@H](CN(C)C(=O)Nc1ccccc1F)[C@@H](C)CN([C@@H](C)CO)S2(=O)=O | i | nt | nt | nt | nt | nt

From PubChem BioAssay
